High-throughput results as filed in PubChem.
ALOX12 inh: blocks human arachidonate 12S-lipoxygenase; Potency, µM (top dose mostly 108 µM), for inactives: top-dose activity change, negative = inhibition, usual class: inhibitors; 1.1% of 580,000 active; purified 12hLO, xylenol orange hydroperoxide absorbance; AID 1671190; active means well fitted inhibition curve with a large enough effect; inconclusive means small, poorly fitted or top-dose-only effect, or another doubt; inactive means no such curve, though single readings can be large or run the other way; further: potency means the concentration at half of the fitted maximal effect; on the % scale 0 is the no-effect control and ±100 the full control effect
Target sequence (P18054 whole entry, looked up): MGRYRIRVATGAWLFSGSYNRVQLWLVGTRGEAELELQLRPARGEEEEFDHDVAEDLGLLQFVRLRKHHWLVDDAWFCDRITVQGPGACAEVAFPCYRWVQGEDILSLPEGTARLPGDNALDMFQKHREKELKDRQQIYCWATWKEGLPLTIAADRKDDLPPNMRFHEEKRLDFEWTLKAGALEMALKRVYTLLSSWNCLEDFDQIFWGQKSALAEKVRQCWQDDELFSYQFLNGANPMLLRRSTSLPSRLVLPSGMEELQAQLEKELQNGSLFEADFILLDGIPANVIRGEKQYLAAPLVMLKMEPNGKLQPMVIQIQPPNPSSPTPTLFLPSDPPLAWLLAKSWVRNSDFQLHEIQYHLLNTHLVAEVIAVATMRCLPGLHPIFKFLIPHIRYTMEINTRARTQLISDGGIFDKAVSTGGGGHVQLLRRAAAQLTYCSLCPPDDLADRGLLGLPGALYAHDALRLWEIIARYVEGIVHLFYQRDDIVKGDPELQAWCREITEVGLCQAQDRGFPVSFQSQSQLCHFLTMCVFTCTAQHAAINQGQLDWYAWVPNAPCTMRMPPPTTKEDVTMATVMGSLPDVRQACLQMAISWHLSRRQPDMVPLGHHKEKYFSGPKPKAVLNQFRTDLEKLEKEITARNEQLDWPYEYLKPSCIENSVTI
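Hydroperoxide product was detected by ferrous iron/xylenol orange as the 573 to 405 nm absorbance ratio. Arachidonic acid at 40 uM (final) was turned over for 30 min at room temperature by 150 nM human 12hLO, pH 7.0 Hepes buffer, after 15 min compound preincubation.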
KCNH2 3.1 inh: inhibitors of human KCNH2 3.1 potassium channel isoform; 0.95% of 340,000 active; activity change, % (tested at about 1.8 µM); U2OS KCNH2 3.1, thallium flux FluxOr; stronger effect = lower value; AID 720553;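 active means maximum activity change below -70%; inconclusive means maximum activity change from -70% to -50%; inactive means maximum activity change above -50%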;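 further: thallium influx rate constant from kinetic fluorescence after stimulation buffer; on the % scale 0 is the no-effect control and ±100 the full control effect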
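Thallium flux read-out: FluxOr dye with Red40 quencher in HBSS/HEPES, 45 min at RT. Rate constants from kinetic reads were normalized to positive and negative DMSO controls. Cells: U2OS virally expressing the 3.1 isoform.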
ClpP mod: qHTS Assay for Activators of ClpP. ATP-dependent Clp protease proteolytic subunit (Bacillus subtilis (strain 168)), P80244. purified B. subtilis ClpP, FRET peptide cleavage, 20 min. Potency, µM (titrated, usually from 57.5 µM), for the others: at the top dose activity change, negative = active. 1.9% of 340,000 active; active means well fitted falling curve with a large enough effect; inconclusive means small, poorly fitted or top-dose-only effect; inactive means no such curve, though single readings can be large or run the other way; further: potency means the concentration at half of the fitted maximal effect; the source files actives as falling curves though it sought activators and does not explain the sign; nearly all actives have a fitted effect of over 65% in size
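ClpP 10 microg/mL final, pH 8 Tris/KCl buffer with BSA, glycerol, Tween-20; compound pinned in; FRET-FV substrate; RT 20 min; Ex320/Em430; ΔFRET vs ADEP 5.8 microM, DMSO, no enzyme.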
KCNH2 WT inh: blocks the wildtype human KCNH2 potassium channel; U2OS, BacMam KCNH2, thallium flux FluxOr; stronger effect = lower value; 0.37% of 340,000 active; activity change, % at 1.84 µM;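 active means maximum activity change below -70%; inconclusive means maximum activity change between -70% and -50%; inactive means maximum activity change above -50%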; further: on the % scale 0 is the no-effect control and ±100 the full control effect
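U2OS cells were transduced with wild-type KCNH2 virus (2.03 x 10^8 / mL) for 4 h at room temperature, then cultured overnight at 37 C. Thallium flux was read with FluxOr dye. Rate constants were normalized to DMSO controls.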
Chronic BCR inh: inhibitors of chronic active B-cell receptor signaling; 0.05% of 340,000 active; Potency, µM (titrated, usually from 46.1 µM), without a hit: top-dose activity change, negative = inhibition, hits mostly inhibitors; ABC-DLBCL IkBa-CBG/CBR reporter, luminescence ratio, 4 h; active means well fitted inhibition curve with a large enough effect in the signal ratio, with a control signal flat, not every such curve was filed as active; inconclusive means small, poorly fitted or top-dose-only effect, or effect the other way, or a change in a side signal; the % refers to the signal ratio;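 further: potency means the concentration at half of the fitted maximal effect; plate controls were basal doxycycline-induced cells for no effect and cells given 10 µM MG132 for full effect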
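TMD8 human ABC-DLBCL cells with doxycycline-inducible IκBα–green luciferase fusion and unfused red luciferase, in 0.5% FBS medium; compounds up to 46 uM, 4 h at 37C. Green/red luminescence ratio, filter-overlap corrected, fitted to concentration-response curves.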
LDHA inh: blocks human lactate dehydrogenase A; purified LDHA, NADH/diaphorase-resazurin fluorescence; stronger effect = lower value; 0.15% of 480,000 active; activity change, % (values are at about 110 or 230 µM); AID 1347041; in the data active means activity change below about -30%; inconclusive means mostly about -25% to -30%;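 further: plate controls were DMSO wells for no effect and wells without enzyme for full effect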
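Enzyme activity of human lactate dehydrogenase 5 (2 nM; 0.06 mM NADH, 0.2 mM pyruvate, 5 min, RT) is measured via a resazurin/diaphorase fluorescence readout of residual NADH.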
* = called active by the depositor; [ ] = another dose, or the depositor's remark. This is a sample that favours compounds with a hit; in the whole collection about 3% have one here.

Results for CC(=O)c1ccc(OCC(O)CN2CCOCC2)cc1 (stereo not drawn) ?
KCNH2 3.1 inh: -17; ClpP mod: 0%; KCNH2 WT inh: 5; Chronic BCR inh: 2%; LDHA inh: -6

How did O=c1cc(-c2ccc(F)cc2)oc2ccc(Cl)cc12 do in these assays?
ALOX12 inh: -23%; LDHA inh: 2

Results for CC(C)C[C@H]1CNC(=S)N1C[C@H]1CCCN1C[C@H](Cc1ccc(O)cc1)N1C[C@H](Cc2ccc(O)cc2)N(CCc2ccccc2)C1=S ?
ALOX12 inh: 45µM*; ClpP mod: -3%; LDHA inh: -14

How did Oc1ccc(/C=N/NC(=S)Nc2cccnc2)c(O)c1 do in these assays?
ALOX12 inh: inconclusive; KCNH2 3.1 inh: -137*; ClpP mod: -13%; KCNH2 WT inh: -176*; Chronic BCR inh: inconclusive; LDHA inh: 2

What do the screens show for `N#Cc1nc(/C=C/c2cccs2)oc1NC1CC1`?
ALOX12 inh: 25µM*; LDHA inh: -6

Results for CCOc1cc(/C=C/C(=O)c2ccc(Cl)cc2)cc(Cl)c1O ?
ALOX12 inh: 7.9µM*; LDHA inh: 14

How did Cc1ccccc1NC(=S)NCCc1c[nH]c2ccccc12 do in these assays?
ALOX12 inh: inconclusive; KCNH2 3.1 inh: 9; KCNH2 WT inh: -13; Chronic BCR inh: -4%; LDHA inh: -4

Results for C[C@@H](NC(=O)c1cccn1C)c1onc(-c2cccnc2)c1C(=O)O ?
ALOX12 inh: 5%[176 µM]

Results for COc1cc(/C=C/C(=O)c2cccc(O)c2)cc(Cl)c1O ?
ALOX12 inh: 25µM*; LDHA inh: -3

Results for O=C(CC1C(=O)NCCN1C(=O)Nc1ccc(Cl)cc1)Nc1ccc(F)cc1 (stereo not drawn) ?
ALOX12 inh: 40µM*; KCNH2 3.1 inh: 14; KCNH2 WT inh: 3; Chronic BCR inh: 0%; LDHA inh: 1

What do the screens show for `CC(=O)NC[C@H]1Cn2c(-c3ccc4c(c3)OCCO4)cnc2CO1`?
ALOX12 inh: 28%[176 µM]

How did Cn1c(=O)[nH]c(=O)c2c1nc(SCCN1CCCCC1)n2CCCc1ccccc1 do in these assays?
ALOX12 inh: 5%; KCNH2 3.1 inh: -32; ClpP mod: 1%; KCNH2 WT inh: -1; Chronic BCR inh: 1%; LDHA inh: 3

How did CCOC(=O)c1c(NC(=O)Cn2nnc(-c3ccc(Cl)cc3)n2)sc(C)c1C do in these assays?
ALOX12 inh: 0%; KCNH2 3.1 inh: 0; ClpP mod: 25µM*; KCNH2 WT inh: -7; Chronic BCR inh: -2%; LDHA inh: -6

What do the screens show for `O=C(O)c1ccccc1NC(=O)N1CCOCC1`?
ALOX12 inh: -37%; KCNH2 3.1 inh: -18; KCNH2 WT inh: -3; Chronic BCR inh: inconclusive; LDHA inh: -3

What do the screens show for `CCOc1ccc(C(F)(F)F)cc1N`?
ALOX12 inh: -5%; LDHA inh: 4

Results for COc1ccc(Nc2c(-c3ccc(C)cc3)nc3cnccn23)cc1 ?
ALOX12 inh: inconclusive; KCNH2 3.1 inh: -86*; ClpP mod: 1%; KCNH2 WT inh: -10; Chronic BCR inh: -10%; LDHA inh: 3

How did CCOc1ccc(-n2c(Cc3ccccc3)nnc2SCc2nc(-c3cccs3)no2)cc1 do in these assays?
ALOX12 inh: -24%; ClpP mod: 2%; LDHA inh: -1

What do the screens show for `CCOc1cc(CNc2ncc(-c3ccc(OC)cc3)n2C)ccc1O`?
ALOX12 inh: 1µM*; KCNH2 3.1 inh: -8; ClpP mod: -6%; KCNH2 WT inh: 4; Chronic BCR inh: -4%; LDHA inh: -3

How did Cc1cccc(OCC2(CNCc3cnn(C)c3)C[C@@H](O)[C@@H](O)C2)n1 (stereo partly drawn) do in these assays?
ALOX12 inh: 28µM*

What do the screens show for `Clc1ccc(N2CCN(Cc3c[nH]c4ncccc34)CC2)cc1`?
ALOX12 inh: inconclusive; KCNH2 3.1 inh: -82*; ClpP mod: 1%; Chronic BCR inh: -10%; LDHA inh: -17

What do the screens show for `O=C(O)[C@@H]1CCCC[C@@H]1C(=O)N1CCOCC1`?
ALOX12 inh: 11%; LDHA inh: -12

How did COc1cc(/C=C/C(=O)OCC(=O)NC(=O)NC(C)C)cc(S(=O)(=O)N2CCc3ccccc32)c1OC do in these assays?
ALOX12 inh: -2%; KCNH2 3.1 inh: -5; ClpP mod: 20µM*; KCNH2 WT inh: -11; Chronic BCR inh: -7%; LDHA inh: -9

What do the screens show for `CCN(CC)c1ccc(NC(=O)CN2CCN(CC(=O)Nc3ccc(F)cc3)CC2)cc1`?
ALOX12 inh: -17%; KCNH2 3.1 inh: -101*; ClpP mod: 2%; KCNH2 WT inh: -75*; Chronic BCR inh: -11%; LDHA inh: 5

Results for COc1cc(C(=O)OCC(=O)c2ccc(F)cc2F)cc(Cl)c1O ?
ALOX12 inh: inconclusive; LDHA inh: 9

How did CC(/C=N/NC(=O)CN1CCN(Cc2ccc(Cl)cc2)CC1)=C\c1ccco1 do in these assays?
ALOX12 inh: inconclusive; KCNH2 3.1 inh: -74*; ClpP mod: -5%; KCNH2 WT inh: -29; Chronic BCR inh: -1%; LDHA inh: 3

How did COc1ccc(-c2nc3c(c(=O)[nH]c(=O)n3Cc3ccccc3)n2CC2CCCO2)cc1 (stereo not drawn) do in these assays?
ALOX12 inh: inconclusive; LDHA inh: 0

What do the screens show for `CCCSC1=N/C(=C\c2ccc([N+](=O)[O-])o2)C(=O)S1`?
ALOX12 inh: 40µM*; KCNH2 3.1 inh: -13; ClpP mod: 0%; KCNH2 WT inh: 15; Chronic BCR inh: 12%; LDHA inh: 1

Results for O=C(Cn1nc2c(cc1=O)CCCCC2)N1CCSCC1 ?
ALOX12 inh: 27%

How did Oc1ccc(Cl)cc1C=Nc1ccccc1Br do in these assays?
ALOX12 inh: -12%; KCNH2 3.1 inh: -9; ClpP mod: inconclusive; KCNH2 WT inh: -4; Chronic BCR inh: -1%; LDHA inh: 2
